# High-throughput results: PubChem BioAssay, several laboratories
# WT yeast gro inh = growth inhibition of WT yeast, mitochondrial fusion screen; mitochondrial fusion phenotypic screen, WT strain; inhibition, % at 10 µM; 190,000 compounds, 2.1% hits; in the data active = inhibition above about 58%; tested in S. cerevisiae
# Platelet DG rel = platelet dense granule release activity. human platelet-rich plasma, SFLLRN dense granule ATP release, luminescence. inhibition, %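 (compounds screened at 7.5 µM in platelet-rich plasma)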. 300,000 compounds, 0.22% hits;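 active = mean replicate score, as percent of positive control, at or above 50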
# SKKanGAS inh = inhibitors of SKKanGAS S. pyogenes growth in kanamycin (SK-promoter or general growth effect); BacTiter-Glo, 6 h; inhibition, % at 7.5 µM; 300,000 compounds, 1.3% hits;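 active = mean replicate score, as percent of positive control median, at least 50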;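 note: strain carries kanamycin resistance gene driven by streptokinase promoter and grows in 40 µg/ml kanamycin; loss of luminescence reflects streptokinase promoter inhibition or plain growth inhibition; 0% = median of DMSO wells and 100% = positive control at its reference dose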
# Rtt109 HAT inh = inhibitors of Candida albicans Rtt109/Vps75 histone acetyltransferase | Q5AAJ8 | purified Rtt109/Vps75, ThioGlo CoA-SH fluorescence, 4 h | inhibition, % at 34.9 µM | 330,000 compounds, 0.16% hits | AID 540336;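 active = inhibition of at least 50% in every replicate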
# TPT1 inhibitor = inhibitors of Candida albicans tRNA 2'-phosphotransferase TPT1. recombinant caTPT1, FP RNA substrate dephosphorylation. inhibition, % at 5 µM. 300,000 compounds, 0.81% hits;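 active = inhibition above the mean of all tested compounds plus 3 SD, set per screening campaign, cut at about 24% in these data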;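 note: plate controls were DMSO alone for no effect and ferristatin control at 100 nM for full effect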
# PHOSPHO1 inh = PHOSPHO1 (human) inhibition. Q8TCT1. recombinant PHOSPHO1, absorbance phosphatase assay. inhibition, % at 13.3 µM. 290,000 compounds, 1.1% hits. AID 1565; in the data active = inhibition above about 60%
# Target sequence (Q8TCT1 whole entry, looked up): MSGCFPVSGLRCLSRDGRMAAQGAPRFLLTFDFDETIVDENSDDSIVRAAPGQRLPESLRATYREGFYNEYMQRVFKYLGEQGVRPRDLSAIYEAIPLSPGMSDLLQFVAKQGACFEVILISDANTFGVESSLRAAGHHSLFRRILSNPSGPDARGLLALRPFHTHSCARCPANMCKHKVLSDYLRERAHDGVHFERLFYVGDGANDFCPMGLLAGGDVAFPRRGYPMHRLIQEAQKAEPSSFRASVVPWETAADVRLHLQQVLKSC
# Numbers without * were called inactive; . = not tested or not shown. Only some compounds are listed: those with a hit (about 3.9% of all), similar ones and a draw of the others.
SMILES,WT yeast gro inh,Platelet DG rel,SKKanGAS inh,Rtt109 HAT inh,TPT1 inhibitor,PHOSPHO1 inh
O=C(c1ccc(Cl)cc1)c1cnc(Nc2ccccc2Cl)s1,4,-5,75*,-14,2,24
N=c1sccn1CC(=O)Nc1cccc(Oc2ccccc2)c1,17,3,2,-1,0,38
NC(=O)COC(=O)c1ccc(Cl)c(S(=O)(=O)N(Cc2ccccc2)c2ccc(Cl)cc2)c1,77*,4,6,21,0,-25
CCCOc1ccc(Cc2c(Cl)nc(SC)nc2OC)cc1,38,12,53*,-20,-2,3
CCCN=C(C)C1=C(O)c2ccccc2C1=O,-3,-1,-4,.,1,24
Oc1ccc(/C=N/n2c3ccccc3c3ccccc32)cc1,-2,5,71*,7,-3,5
COc1ccc(-c2nn(-c3ccccc3)cc2C(=O)NC(=S)NNC(=O)c2ccncc2)cc1,-8,9,89*,19,0,25
CC(C)C(=O)NC(=S)Nc1ccc(S(=O)(=O)N(C)Cc2ccccc2)cc1,59*,.,2,1,-3,-36
Cc1ccc(-c2csc3n[nH]c(=S)n23)cc1,-2,0,-5,-9,-3,95*
COc1ccc(/C=C2\SC(=S)N(NC(=O)c3ccncc3)C2=O)cc1OC,-13,-5,-9,.,6,42
CCOC(=O)C1CCCN(C(=O)C(CCSC)NC(=O)COc2ccccc2)C1 (centres undefined),.,.,.,0,.,.
CC1(C2CCC3(C)OC3C2)CO1 (centres undefined),.,.,.,0,.,.
O=C(CSc1nnc2n1CCCN2C(=S)Nc1ccc(Cl)cc1)c1ccccc1,65*,1,5,8,3,24
COc1ccc2[nH]cc(CCNC(=O)CC[C@H]3O[C@@H](n4cc(C)c(=O)[nH]c4=O)C[C@@H]3O)c2c1,.,.,.,-4,.,.
CC(=O)Nc1ncc(Cc2cc(Cl)ccc2Cl)s1,76*,5,11,4,-4,49
Cc1cccc(NC(=O)NC2CCCc3ccccc32)c1 (centres undefined),.,28,-8,-23,-1,21
C=CCn1c(C(C)NC(=O)c2ccccc2)n[nH]c1=S (centres undefined),-22,0,3,.,0,80*
C/C(=N\NC(=S)Nc1cccc(C)c1)c1cc2ccccc2o1,44,-4,67*,.,-3,-183
CC1=C(C#N)C(NC(=O)c2ccc(C)cc2)(C(F)(F)F)C(=O)N1 (centres undefined),77*,0,-2,14,-2,22
COc1ccc(S(=O)(=O)Oc2ccc3cccc(N)c3c2)cc1,.,-19,7,.,3,.
COc1ccc(NC(=O)COC(=O)c2ccc(S(=O)(=O)N3CCCCCC3)cc2)c(OC)c1,.,.,.,-9,.,.
Cc1ccccc1Nc1nc(-c2sc(NC(=O)c3ccccc3)nc2C)cs1,-11,5,20,.,1,69*
C[C@@H]([C@H](O)c1ccccc1)N(C)C(=S)Nc1ccccc1,.,8,-3,5,.,23
CCNc1c(NC(=O)C2CCC(C)CC2)c(=O)oc2ccccc12 (centres undefined),.,-1,5,-8,2,0
CCOc1ccc(OCCC(=O)N(CC)CC(=O)Nc2c(F)cccc2F)cc1,.,.,.,6,.,.
SMILES,WT yeast gro inh,Platelet DG rel,SKKanGAS inh,Rtt109 HAT inh,TPT1 inhibitor,PHOSPHO1 inh
CCCC12CN3CCN(CC(C3)/C1=N\NC(=O)c1ccc(C(C)(C)C)cc1)C2,98*,1,17,-1,1,0
COc1ccc(OCCCC(=O)OC(C)C(=O)Nc2ccc(S(N)(=O)=O)cc2)cc1 (centres undefined),.,-5,-14,4,2,.
CN(C)S(=O)(=O)c1cccc(-c2nnc(SCc3cc(Cl)cc4c3OCOC4)n2N)c1,-12,-2,10,9,-1,99*
CCCCc1c(C)nc2ccc(Br)cc2c1SCCC#N,60*,0,.,.,.,-6
O=C(c1ccc(Cl)c(Cl)c1)N1CCC(O)(CN2CCOCC2)CC1,-1,-3,-13,3,-2,25
c1ccc(-c2nc3c4ccccc4ccn3c2CN2CCOCC2)cc1,.,8,0,20,-2,56
CC(C)C[C@H](NC(=O)c1[nH]cnc1C(=O)N[C@@H](C)C(=O)OC(C)(C)C)C(=O)OCc1ccccc1,.,4,73*,-14,-5,26
N#C[C@H]1[C@H](c2ccccc2)[C@](C#N)(C(=O)c2ccccc2)[C@@H]2C=Cc3ccccc3N21,63*,-8,5,.,.,-39
Cc1cccc(OCC(=O)NCC(=O)N/N=C/c2cc(Br)cc(Br)c2O)c1,.,0,61*,3,5,45
NC(=O)C1CCN(c2nc3c(S(=O)(=O)c4ccccc4)nnn3c3ccccc23)CC1,.,1,2,6,-1,53
O=C(/C=C/c1ccc(Cl)cc1)NCc1ccncc1,-7,13,-11,53*,-4,-7
CC(C)(CNC(=O)c1cccc(S(=O)(=O)Nc2ccc(Br)cc2)c1)N1CCOCC1,.,5,-5,-4,-1,.
O=C(Nc1cccc(S(=O)(=O)N2CCCCC2)c1)C1COc2ccccc2O1 (centres undefined),.,.,.,7,.,.
CC(C)CN(C(=O)COC(=O)C12CC3CC(CC(C3)C1)C2)c1c(N)n(Cc2ccccc2)c(=O)[nH]c1=O,.,-8,1,17,1,.
C(=N\Nc1nc2ccccc2[nH]1)/c1ccccn1,67*,62*,25,-8,.,2
Cc1ccc(S(=O)(=O)n2c3ccc(F)cc3c3nc(C)sc32)cc1,78*,6,24,.,-1,-3
CNC(=S)N/N=C/c1c(C)nn(-c2ccccc2)c1Cl,7,-8,-6,2,-2,36
Cc1ccc(-c2cc(C(=O)N3N=C(C(F)F)CC3(O)C(F)F)c3ccccc3n2)cc1C (centres undefined),92*,0,11,9,0,1
Nc1ccc2oc(-c3ccccc3Cl)cc(=O)c2c1O,6,2,5,0,0,-6
Cc1cnn(-c2nc(-c3ccccc3)cc(-c3ccccc3)n2)c1,41,6,76*,-3,.,40
Cc1cc(-c2nn(-c3ccccc3F)cc2CN2CCN(c3ccccn3)CC2)c(C)s1,66*,2,1,8,1,57
COc1cccc(/C=N/Nc2cc(N3CCOCC3)ncn2)c1O,.,3,99*,-5,-3,54
CC(CNC(=S)Nc1cc(F)cc(F)c1)CSc1ccc(Cl)cc1 (centres undefined),50,14,55*,-8,-2,25
CC(=O)Nc1nc(S(=O)(=O)c2ccc(C)cc2)c(Cl)s1,-31,1,-2,6,-8,4
CC(C)CCC(C)NC(=O)CN1C(=O)NC(C)(c2ccc3ccccc3c2)C1=O (centres undefined),.,-2,5,17,-2,28
N#CC1=C(N)Oc2cc(N)ccc2C1c1cccc(F)c1 (centres undefined),.,-5,2,-1,-2,-14
COc1ccccc1-c1sc2ccccc2c1-c1ccccc1OC,.,.,.,1,.,.
